# Rows were chosen to be rich in hits. Some 2.1% of all compounds tested hit in one or more screens of this group.
# TDP-43 yeast inh = rescues yeast growth from TDP-43 toxicity. TDP-43 expressing yeast growth rescue, BacTiter-Glo, 24 h. Potency, µM (doses to about 46.1 µM), inactives show top-dose growth rescue (activation), most hits filed as activators. hit rate 1.8% among 410,000. AID 652104; note: % of control where 0% means no effect; nearly all actives have a fitted effect of over 50% in size
#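 Galactose-induced TDP-43 yeast, OD600=0.02, compound pinned; 24 hr, 30 deg C; BacTiter-Glo luminescence for growth. Inhibitors of TDP-43 toxicity read as activators.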
# aSyn yeast inh = rescues yeast growth from alpha-synuclein toxicity; Potency, µM (top dose mostly 46.1 µM), inactives show at the top dose growth rescue (activation), actives largely listed as activators; Yeast expressing alpha-synuclein, growth rescue, BacTiter-Glo, 24 h; hit rate 0.14% among 370,000; note: % of control where 0% means no effect; nearly all actives have a fitted effect of over 65% in size
#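 Readout is rescue of growth in alpha-synuclein-expressing yeast, so inhibitors of toxicity appear as activators. Growth after 24 hr at 30 deg C in galactose medium is quantified by luminescence.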
# FUS yeast rescue = rescues growth of FUS-expressing yeast. hit rate 0.24% among 390,000. Potency, µM (top dose mostly 76.6 µM), most hits filed as activators. S. cerevisiae FUS-expressing, growth rescue, OD600, 24 h;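 note: plate controls were DMSO vehicle for no effect and reference control for full effect; nearly all actives have a fitted effect of over 55% in size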
#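 Read-out: OD at 600 nm after 24hr at 30C, reporting rescue of FUS-induced yeast toxicity. Cells at OD 0.005 in galactose (2%) minimal medium; compounds tested in a dilution series; CP55940 titration from 92uM final as control.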
# Abeta yeast res = compounds reversing amyloid beta toxicity in yeast; yeast expressing A-beta42, growth rescue, OD600, 48 h; response scale: 0% DMSO, 100% iron-clioquinol control; Potency, µM (series often up to 46.1 µM), actives largely listed as activators; AID 1347071; hit rate 0.063% among 410,000; note: nearly all actives have a fitted effect of over 55% in size
#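 Yeast A-beta toxicity model in growth medium with pinned compounds, 48 h at 30 C; growth read as absorbance at 600 nm. Normalized to FeCl3/clioquinol equimolar mix (positive) and DMSO (negative).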
# An asterisk follows results filed as active; i = inactive; ? = inconclusive; / = not tested or not shown; [ ] = another dose, or the depositor's remark. Calls come from the whole dose curve; as a rule, active = well fitted curve in the direction sought with a large enough effect; inconclusive = small, poorly fitted or top-dose-only effect, or another doubt; inactive = no such curve, though single readings can be large; an effect the other way counts as inactive or inconclusive. Potency is the fitted concentration of half-maximal effect.
SMILES,TDP-43 yeast inh,aSyn yeast inh,FUS yeast rescue,Abeta yeast res
C[C@@H]1CN([C@H](C)CO)C(=O)c2cc(NC(=O)Cc3cn(C)c4ccccc34)ccc2O[C@H]1CN(C)C(=O)Nc1ccc2c(c1)OCO2,0%,2%,32µM*,i
Cc1ccc(-c2cc(N)n(-c3ccccc3)n2)cc1,20µM*,-19%,i,i
COc1ccc2c(c1)CC[C@@H]1[C@@H]2CC[C@]2(C)[C@@H](C(=O)O)C[C@@H]12,20µM*,-17%,i,i
C[C@H](CO)N1C[C@H](C)[C@@H](CN(C)C(=O)Nc2ccc(C(F)(F)F)cc2)Oc2c(NC(=O)C3CCCCC3)cccc2C1=O,?,-11%,?,i
CCCN(CCC)c1ccc(/C=C/c2sc3ccccc3[n+]2CCCCI)cc1,/,-64%,/,/
Cc1ccc(-c2cnc(C3CC3)o2)cc1S(=O)(=O)Nc1ccc(F)cc1Cl,-10%,/,i,i
Cc1cc(C)nc(NC(=O)Cc2ccc(Cl)cc2)c1,18µM*,-7%,i,i
O=C(CCn1cnc2onc(-c3ccc(F)cc3)c2c1=O)N1CCN(c2cccc(Cl)c2)CC1,26%,/,i,i
O=C(NCc1ccc(F)cc1)C1CCN(C(=O)c2ccc(-n3ccc4ccccc43)s2)CC1,23%,/,i,i
COc1ccc(C(=O)c2ccc([N+](=O)[O-])cc2Cl)cc1,11µM*,5%,i,i
CC1(C)Cc2c(sc3nnn(Cc4ccc(Cl)cc4)c(=O)c23)CO1,13µM*,10%,/,i
O=C(NCCO)C1(C(=O)C2CC2)CC(c2ccccc2C(F)(F)F)=NO1 (stereo not drawn),/,/,i,/
Cc1cccc(C(=O)O/N=C(\N)c2ccc(Br)cc2)c1,6.3µM*,-36%,i,i
Cc1ccoc1C(=O)NCc1occc1C(=O)O,5%,-4%,i,i
Cc1ccc(-c2cnc(C3CC3)o2)cc1S(=O)(=O)Nc1ccccc1,32µM*,?,i,i
COC(=O)c1cc(OC)c(OC)cc1NC(=S)Nc1cccc(C(C)=O)c1,-6%,-7%,i,i
COc1ccc(NC(=O)CN(C)C(=O)c2cn(-c3ccccc3)nc2-c2ccc(F)cc2)cc1,25µM*,-11%,?,i
CN(/N=C/c1cc(Br)cc(Br)c1O)c1cccc(C(F)(F)F)n1,?,8.9µM*,i,i
O=c1ccc(-c2ccccc2)nn1Cc1ccc(Cl)cc1,20µM*,?,i,i
CC(=O)Oc1ccc2c3c(c(=O)oc2c1)CCCC3,?,6%,i,?
Cc1ccc(-n2ccn(CC(=O)c3ccc(F)cc3)c(=O)c2=O)cc1C,6%,/,i,i
S=c1nc(C2CCCCC2)n(-c2ccccc2)[nH]1,3%,-4%,i,13µM*
COc1ccc(C(=O)NCC(=O)OCC(=O)c2cccc3ccccc23)cc1,/,17%,/,/
S=C(NCc1ccco1)NCc1ccco1,-9%,-29%,/,i
COc1ccc(/C=C2/C(=O)N(CC3CCCO3)C(=S)N2C)c(OC)c1 (stereo not drawn),-18%,1%,i,i
SMILES,TDP-43 yeast inh,aSyn yeast inh,FUS yeast rescue,Abeta yeast res
CCCN(CC1CC1)C(=S)Nc1ccc(Oc2ccccc2)cc1,20µM*,0%,/,i
CCc1ccc([C@H]2C(C(=O)O)=C[C@@H](C(C)(C)C)N2S(=O)(=O)c2ccc(C)cc2)cc1,14µM*,-14%,i,i
Fc1ccc(CSc2nnc(-c3cnccn3)n2Cc2ccco2)cc1,?,4%,i,i
COC(=O)C1=C(C)N(c2ccc(C(=O)OC)cc2)C(=O)C1,12%,11%,i,i
CC(C)NC(=O)NC(=O)COC(=O)C1CCCN1C(=O)c1cccs1 (stereo not drawn),-7%,-3%,i,i
Cc1ccc(CSc2cn(CC(=O)N3CCCCCC3)c3ccccc23)cc1,16%,/,i,i
Cc1ccc(NC(=O)c2cccs2)cc1,-23%,-27%,28µM*,i
CCOC(=O)C1CCN(C(=O)c2sc3nc(-c4ccccc4)cn3c2C)CC1,?,-2%,/,i
CCc1ccccc1S(=O)(=O)Cc1ccc(C(=O)NCc2ccc(Cl)cc2)o1,35µM*,/,i,i
O=C(NC12CC3CC(CC(C3)C1)C2)c1ccc([N+](=O)[O-])o1,20µM*,-28%,i,i
COc1ccc(-n2c(COc3ccc(Cl)cc3)nnc2SCC(=O)Nc2ccc3c(c2)OCO3)cc1,/,/,i,/
CCCCN1C(=O)C(CC(=O)NCCCCc2ccccc2)CC(C(=O)N2CCOCC2)=C1C (stereo not drawn),25%,20µM*,i,i
COC(=O)C1=C(C)N(c2cc(Cl)cc(Cl)c2)C(=O)C1,18µM*,-1%,i,i
CCC[C@H]1NC(=O)[C@H](C)N(C)C(=O)C(C)(C)C(=O)C(C)NC(=O)[C@H](Cc2ccc(OC)cc2)N(C)C(=O)[C@H](C(C)C)N(C)C(=O)CNC(=O)[C@H](CC(C)C)N(C)C(=O)CNC(=O)[C@H]([C@@H](C)CC)OC(=O)[C@H]1C (stereo partly drawn),35µM*,11%,?,i
O=C(Nc1ccccc1C(=O)Nc1ccc(Cl)cc1)c1cccnc1,14µM*,-3%,i,i
NC(=O)c1cc(C(=O)c2cccc(Cl)c2Cl)c[nH]1,-6%,0%,i,i
CCOC(=O)[C@]12CCCCC/C=C\1N(CCc1ccc(Cl)cc1)C(=O)[C@H]2CC(=O)NCCCOC,/,/,i,/
CCOc1ccccc1NC(=O)CSc1ncc(S(=O)(=O)c2ccc(C)c(C)c2)c(N)n1,17%,/,32µM*,i
Cn1c(COc2ccccc2)nnc1SCC(=O)Nc1ccc(S(=O)(=O)Nc2nccs2)cc1,/,/,i,/
COC1=CC(=O)c2c(ccc3ncnc(N)c23)C1=O,26%,-67%,/,i
Oc1ccc(-c2nc3ccccc3s2)cc1,35µM*,-17%,i,i
Cc1nc(C)c(-c2ccc(SCc3ccc(Cl)cc3)nn2)s1,?,14%,?,i
COc1ccc(-c2cc(-c3nnc(SCC(=O)Nc4nccs4)n3N)[nH]n2)cc1,/,/,i,/
COc1ccc(-c2cc(NCc3ccc(C)cc3)n3cnnc3n2)cc1,11µM*,/,i,i
Clc1ccc(CSc2nnc(-c3ccccn3)n2Cc2cccs2)cc1Cl,?,11%,?,i
SMILES,TDP-43 yeast inh,aSyn yeast inh,FUS yeast rescue,Abeta yeast res
O=C(NC1=C(Nc2ccc(Cl)cc2)C(=O)c2ccccc2C1=O)c1ccccc1,8%,8%,/,i
Cc1nn2c(=O)cc(COC(=O)c3ccc(NC(=O)COc4ccc(Cl)cc4)cc3)nc2s1,10%,/,?,i
CCOc1ccccc1CNC(=O)c1ccc(Sc2ccc(Cl)cc2)c(NC(C)=O)c1,13µM*,4%,/,i
COC(=O)C1CN(Cc2cn(Cc3ccccc3)nn2)CCS(=O)(=O)N1Cc1ccc(F)cc1 (stereo not drawn),/,/,i,/
O=C(CN1CCN(S(=O)(=O)c2cc(Cl)ccc2Cl)CC1)Nc1cccc(F)c1,35µM*,9%,i,i
CCCCCN(C(=O)CCC(=O)OC(C)C(=O)NCc1ccccc1)c1c(N)n(CCCC)c(=O)[nH]c1=O (stereo not drawn),-9%,-5%,i,i
COc1ccc(C)cc1NC(=O)COC(=O)c1ccc2c(c1)OCO2,-3%,-12%,i,i
COc1cccc(N/C=C/C(=O)c2ccc(OC)c(OC)c2)c1,2%,?,i,i
Cc1ccc2ccc(C(Nc3ccccc3)c3ccc(C(C)C)cc3)c(O)c2n1 (stereo not drawn),?,11µM*,i,?
Nc1ccc(C#Cc2ccc3sc4ccccc4c(=O)c3c2)cc1,15%,2%,i,i
CCN(C(=S)Nc1ccc(C(C)=O)cc1)C1CCCCC1,22µM*,14%,i,i
O=C(NNc1ccc(F)cc1F)c1cccs1,/,5%,/,/
CCN1CCCC1CN(Cc1cc2ccc(C)c(C)c2[nH]c1=O)C(=O)Nc1ccccc1OC (stereo not drawn),-23%,0%,10µM*,i

# Compound activity: PubChem, National Center for Advancing Translational Sciences (NCATS)
